Compound activity from PubChem.
Shown are actives, neighbours in structure and some others; about 6.9% of the full set was active somewhere.
Giardia kill – Small Molecules that selectively kill Giardia lamblia: qHTS; Giardia lamblia trophozoite viability; activity change, % at 7.66 µM, hits read low; hit rate 0.15% among 340,000; AID 540267, 2011; in the data active = activity change below about -80%; inconclusive = between about -30% and that limit;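 note: parasites exposed to compound for two days anaerobically before the ATP read; % is set by controls: 0 for no effect and ±100 for the full control effect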
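Media and compound were dispensed first, then trophozoites at 100 cells/well; plates sat 48 hrs at 37 deg C without oxygen before ATP luminescence reagent was added and read after 15-30 min at room temperature.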
Vif-APOBEC3G blk – qHTS for Inhibitors of Vif-A3G Interactions: qHTS; DNA dC->dU-editing enzyme APOBEC-3G (Homo sapiens), Q9HC16; HeLa A3G-eYFP + Vif (tagged APOBEC3G with the HIV-1 protein that degrades it), YFP fluorescence, overnight; Potency, µM (doses to about 46.1 µM), without a hit: top-dose activity, negative = active, actives largely listed as inhibitors; hit rate 0.076% among 410,000; AID 602310, 2012; note: potency is the fitted concentration of half-maximal effect; % is set by controls: 0 for no effect and ±100 for the full control effect; nearly all actives have a fitted effect of over 60% in size
Target sequence (Q9HC16 whole entry, looked up): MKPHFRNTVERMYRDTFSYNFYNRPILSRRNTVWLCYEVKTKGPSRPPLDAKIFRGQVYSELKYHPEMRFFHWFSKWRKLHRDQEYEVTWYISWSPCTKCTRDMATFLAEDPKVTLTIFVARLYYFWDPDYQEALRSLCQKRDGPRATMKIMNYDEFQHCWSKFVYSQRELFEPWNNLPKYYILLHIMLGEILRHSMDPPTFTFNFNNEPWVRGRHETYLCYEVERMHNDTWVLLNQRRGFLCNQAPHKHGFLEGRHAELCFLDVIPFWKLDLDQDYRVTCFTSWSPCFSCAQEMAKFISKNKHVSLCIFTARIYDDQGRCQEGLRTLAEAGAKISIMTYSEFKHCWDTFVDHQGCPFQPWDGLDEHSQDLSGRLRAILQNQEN
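Read-out is eYFP fluorescence (Ex 488/Em 500-530) from Vif-expressing HeLa A3G-eYFP cells; more signal means A3G escaped Vif-mediated degradation. Cells plated overnight, compound pinned in, incubated overnight at 37 deg C.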
SW480 rerep – A quantitative high throughput screen for small molecules that induce DNA re-replication in SW480 colon adenocarcinoma cells; SW480 DNA re-replication, Hoechst DNA content imaging, 48 h; Potency, µM (top dose mostly 46.1 µM), inactives show at the highest dose re-replication activation, usual class: activators; hit rate 1.8% among 340,000; AID 624297, 2012; note: potency is the fitted concentration of half-maximal effect; % of control where 0% means no effect; nearly all actives have a fitted effect of over 55% in size
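Image-based DNA-content assay: after two days of treatment, nuclei were labelled with the DNA dye Hoechst and imaged, and hits were compounds raising the count of nuclei showing high fluorescence intensity.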
IL-1B inflam inh – qHTS for Inhibitors of Inflammasome Signaling: IL-1-beta AlphaLISA Primary Screen. hit rate 4.7% among 360,000. activity change, % at 57.5 µM. THP-1 LPS/ATP IL-1B secretion, AlphaLISA, 16 h; active compounds read low. AID 743279, 2014; in the data active = activity change below about -50%; inconclusive = mostly about -30% to -49%; note: % is set by controls: 0 for no effect and ±100 for the full control effect
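THP-1 cells pretreated 1 hr with compounds (up to 57.5 uM final), then stimulated with LPS (250 ng/mL final) plus ATP (1.25 mM final); secreted IL-1B measured by AlphaLISA after 16 hr, decreased signal indicating inhibition.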
MCF10A rerep – A quantitative high throughput screen for small molecules that induce DNA re-replication in MCF 10a normal breast cells. MCF 10A DNA re-replication, Hoechst nuclear intensity, 48 h. hit rate 2.9% among 350,000. Potency, µM (doses to about 46.1 µM), for inactives: at the top dose activity, positive = re-replication, usual class: activators; note: potency is the fitted concentration of half-maximal effect; % of control where 0% means no effect; nearly all actives have a fitted effect of over 50% in size
Vif-A3F inh – qHTS for Inhibitors of Vif-A3F Interactions: qHTS. HeLa A3F-eYFP + Vif (tagged APOBEC3F with the HIV-1 protein that degrades it), YFP fluorescence increase. Potency, µM (titrated, usually from 46.1 µM), without a hit: at the top dose activity, negative = active. hit rate 0.2% among 390,000; note: potency is the fitted concentration of half-maximal effect; % of control where 0% means no effect; nearly all actives have a fitted effect of over 65% in size
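Fluorescence increase (Ex 488/Em 500-530) after overnight compound treatment at 37 deg C flags inhibition of Vif-driven A3F-eYFP loss in stable HeLa A3F-eYFP/Vif cells seeded overnight beforehand.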
Active calls of the source: *; ? = inconclusive; · = no result given; [ ] = remark or other dose. Unless noted, calls come from the whole dose curve; as a rule, active = well fitted curve in the direction sought with a large enough effect; inconclusive = small, poorly fitted or top-dose-only effect, or another doubt; inactive = no such curve, though single readings can be large; an effect the other way counts as inactive or inconclusive.

SMILES	Giardia kill	Vif-APOBEC3G blk	SW480 rerep	IL-1B inflam inh	MCF10A rerep	Vif-A3F inh
O=C1C2C3c4ccccc4C(Br)(c4ccccc43)C2C(=O)N1c1ccccc1O (configuration not stated)	-25	-3%	18µM*	7	-7%	3%
COc1ccc(C(=O)CN2C(=O)N(c3cc(C)cc(C)c3)S(=O)(=O)c3ccccc32)cc1	·	-1%	·	·	·	-11%
Cc1ccc(NCc2nc3ccccc3n2CCOc2ccccc2)cc1	-14	-3%	6%	-96*	18%	-9%
C=CCn1c(C)cc(C(=O)CSc2nc3ccccc3o2)c1C	-11	2%	?	-80*	23µM*	-4%
Brc1ccc[n+](CCC2CCCCC2)c1	·	0%	·	·	·	·
CC1(C(=O)NS(=O)(=O)c2ccc(F)cc2F)CCN1C(=O)Cc1ccc(-c2ccccc2)cc1 (configuration not stated)	·	-1%	·	1	·	·
CCC(=O)N1c2ccc(S(=O)(=O)CCC(=O)N3CCn4c3nc3ccccc34)cc2CC1C (configuration not stated)	8	-2%	23%[9.22 µM]	-97*	0%	-3%
Oc1ccccc1C1=NN(c2ccccc2)C(c2ccc(F)cc2)C1 (configuration not stated)	-2	-1%	?	-7	?	?
COC(=O)c1c(NC(=O)c2ccc([N+](=O)[O-])o2)sc2c1CCN(C(C)C)C2	?	?	2.3µM*	-97*	2.9µM*	-28%
Cc1cccn2c(=O)c3cc(C(=O)NC(C)C)c(=N)n(Cc4ccncc4)c3nc12	-7	0%	21µM*	-5	16µM*	-4%
COc1cc(/C=C2\SC(N)=NC2=O)cc(Br)c1O	1	11µM*	-9%	26	-7%	?
COc1ccc(-n2ccnc(NCc3ccc(C)cc3)c2=O)cc1OC	·	5%	·	·	·	-2%
CCc1nnc(NC(=O)CSc2nnc(COc3ccccc3)n2-c2ccc(C)cc2)s1	-5	2%	6%	47	5%	5%
CCOC(=O)c1cc2c(=O)n3ccccc3nc2n(C(C)C)c1=NC(=O)C(C)(C)Oc1ccc(Cl)cc1	·	-4%	·	·	·	1%
CCOc1ccc(CN2CCN(CCCc3ccccc3)CC2CCO)cc1 (configuration not stated)	-18	-5%	22%	-52*	?	0%
COc1ccccc1Nc1nc(N)nc(-c2oc3ccccc3c2C)n1	11	-4%	7.3µM*	-19	?	-13%
CCCCCCCN(C(=O)CCl)c1cccc(C)c1	7	-1%	2.1µM*	-105*	?	0%
Fc1ccc(C2CC(c3cccs3)=NN2c2ccccc2)cc1 (configuration not stated)	4	0%	?	9	3.5µM*	4%
Cc1ccc(C)c(N2CCN(C(=O)c3ccc(NS(=O)(=O)c4c(C)noc4C)cc3)CC2)c1	-7	-2%	2%	26	?	3%
O=C1/C(=C/c2ccc(F)cc2)Oc2cc(OC(=O)N3CCOCC3)ccc21	8	-1%	-7%	9	-3%	14%
CCCC(=O)Nc1ccc(NC(=O)c2ccccc2F)cn1	12	-4%	7%	-61*	-3%	1%
CCOC(=O)c1cccc(NS(=O)(=O)c2c(C)nc3sc(C)cn3c2=O)c1	·	4%	·	·	·	1%
O=C1CC(c2ccco2)CC2=C1C1c3ccccc3C(=O)N1c1ccccc1N2 (configuration not stated)	25	-30%	?	-94*	?	1%
CCn1ccnc1CN1CCCC(C(=O)c2ccc3cc(OC)ccc3c2)C1 (configuration not stated)	17	0%	6%	-96*	?	?
O=C(c1ccc(Cl)c([N+](=O)[O-])c1)N(Cc1cccc(Cl)c1)C1CCS(=O)(=O)C1 (configuration not stated)	21	0%	1%	-93*	9%	0%
SMILES	Giardia kill	Vif-APOBEC3G blk	SW480 rerep	IL-1B inflam inh	MCF10A rerep	Vif-A3F inh
CC(=O)c1ccccc1NC(=O)CSc1nc2ccccc2c(=O)n1CCCN1CCOCC1	-3	2%	3%	8	0%	11%
Clc1cccc(OCCN2CCOCC2)c1	10	-1%	1%	-3	2%	-1%
CCOC(=O)c1c(NC(=O)CN2CCN(C)CC2)sc(C(=O)Nc2ccccc2)c1C	8	-8%	-17%	-162*	21%	6%
COc1ccc(NS(=O)(=O)c2ccc(O)c(C(=O)OCC(=O)NC(C)C3CC4CCC3C4)c2)cc1 (configuration not stated)	-16	-9%	1%	15	5%	-12%
O=C(O)c1ccc(N/N=C/c2ccc(-c3cc(Cl)ccc3Cl)o2)cc1	?	4%	12µM*	?	2.1µM*	-8%
C#Cc1ccc(CN2CCN(CCCc3ccccc3)C(CCO)C2)cc1 (configuration not stated)	-7	4%	1%	-55*	17%	11%
COC(=O)c1ccccc1NC(=O)Nc1ncccc1C	-4	0%	21µM*	27	2%	-16%
COc1ccc(C(=O)/C=C2/C(=O)Nc3ccccc32)cc1	4	-24%	?	?	9.2µM*	-2%
CCC1(C)COC2(OC1)C(=O)Nc1ccccc12 (configuration not stated)	13	-6%	1%	-51*	-1%	-1%
CCCC(=O)Nc1cccc2c1CCCC2	-9	5%	3%	-4	13%	-3%
O=C(NCc1cccc(C(F)(F)F)c1)c1cccc2c1C(=O)c1ccc(N3CCC(Cc4ccccc4)CC3)cc1S2(=O)=O	-9	?	13%	-2	5.8µM*	22µM*
CC1CC=CC2C1C(=O)N(Cc1ccccc1)C2c1ccoc1 (configuration not stated)	-4	?	·	·	·	·
COc1cc(/C=N/OCC(=O)NC2CCCCC2)ccc1OCc1ccccc1	1	1%	9%	?	?	8%
